# Measurements from PubChem BioAssay AID1159580 (chemical genetic matrix, 2015).
# The whole screen tested about 5,500 compounds, of which about 2,000 (36%) were called active. Another 18% or so got no clear call; they are omitted. The list shows a part of the results. A number with no mark means an inactive call. No stated cut-off is given here; in the data, active means normalized growth mostly below about 0.91 (no sharp cut-off); inconclusive means no clear call, values can overlap the other calls; inactive means mostly above about 0.92.
# Experiment: chemical genetic growth profiling, strain panel (AID 1159580);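 further: tested at 20 µM; growth read once vehicle control cultures reached saturation at 30 °C; 1 = growth at the plate median or of vehicle wells; lower values mean less growth of the strain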
# Settings: growth OD
# [1] = S. cerevisiae deletion strains, locus YDL101C, strain DUN1, hits give low values
# [2] = S. cerevisiae deletion strains, locus YHR030C, strain SLT2, hits give low values
compound,measurement,setting,value
CC(C)(C)C(=O)c1sc2sc(C(=O)C(C)(C)C)c(N)c2c1N,normalized growth,"S. cerevisiae deletion strains, locus YAR019C, strain CDC15, hits give low values",0.993
same,normalized growth,"S. cerevisiae deletion strains, locus YBL105C, strain PKC1, hits give low values",0.992
same,normalized growth,"S. cerevisiae deletion strains, locus YBR135W, strain CKS1, hits give low values",0.984
same,normalized growth,"S. cerevisiae deletion strains, locus YBR136W, strain MEC1, hits give low values",0.984
same,normalized growth,"S. cerevisiae deletion strains, locus YBR160W, strain CDC28, hits give low values",0.994
same,normalized growth,"S. cerevisiae deletion strains, locus YDL017W, strain CDC7, hits give low values",0.993
same,normalized growth,"S. cerevisiae deletion strains, locus YDL028C, strain MPS1, hits give low values",0.992
same,normalized growth,[1],0.981
same,normalized growth,"S. cerevisiae deletion strains, locus YDL108W, strain KIN28, hits give low values",0.989
same,normalized growth,"S. cerevisiae deletion strains, locus YDL132W, strain cdc53, hits give low values",0.975
same,normalized growth,"S. cerevisiae deletion strains, locus YDL214C, strain PRR2, hits give low values",0.835
same,normalized growth,"S. cerevisiae deletion strains, locus YDR052C, strain DBF4, hits give low values",0.999
same,normalized growth,"S. cerevisiae deletion strains, locus YDR054C, strain cdc34, hits give low values",0.983
same,normalized growth,"S. cerevisiae deletion strains, locus YDR226W, strain ADK1, hits give low values",0.976
same,normalized growth,"S. cerevisiae deletion strains, locus YDR477W, strain SNF1, hits give low values",0.875
same,normalized growth,"S. cerevisiae deletion strains, locus YER123W, strain YCK3, hits give low values",0.752
same,normalized growth,"S. cerevisiae deletion strains, locus YER133W, strain GLC7, hits give low values",0.862
same,normalized growth,"S. cerevisiae deletion strains, locus YFL009W, strain cdc4, hits give low values",0.988
same,normalized growth,"S. cerevisiae deletion strains, locus YFL029C, strain CAK1, hits give low values",0.991
same,normalized growth,"S. cerevisiae deletion strains, locus YFR003C, strain YPI1, hits give low values",0.997
same,normalized growth,"S. cerevisiae deletion strains, locus YFR019W, strain FAB1, hits give low values",0.47 (active)
same,normalized growth,"S. cerevisiae deletion strains, locus YFR028C, strain CDC14, hits give low values",0.982
same,normalized growth,"S. cerevisiae deletion strains, locus YGR040W, strain KSS1, hits give low values",0.879
same,normalized growth,"S. cerevisiae deletion strains, locus YGR052W, strain FMP48, hits give low values",0.689
same,normalized growth,"S. cerevisiae deletion strains, locus YGR092W, strain DBF2, hits give low values",0.894
same,normalized growth,[2],0.152 (active)
same,normalized growth,"S. cerevisiae deletion strains, locus YHR079C, strain IRE1, hits give low values",0.274 (active)
same,normalized growth,"S. cerevisiae deletion strains, locus YHR082C, strain KSP1, hits give low values",0.62
same,normalized growth,"S. cerevisiae deletion strains, locus YHR205W, strain SCH9, hits give low values",0.872
same,normalized growth,"S. cerevisiae deletion strains, locus YIL147C, strain SLN1, hits give low values",0.995
same,normalized growth,"S. cerevisiae deletion strains, locus YJL095W, strain BCK1, hits give low values",0.52
same,normalized growth,"S. cerevisiae deletion strains, locus YJL128C, strain PBS2, hits give low values",0.931
same,normalized growth,"S. cerevisiae deletion strains, locus YJL157C, strain FAR1, hits give low values",0.785
same,normalized growth,"S. cerevisiae deletion strains, locus YJR016C, strain ILV3, hits give low values",0.99
same,normalized growth,"S. cerevisiae deletion strains, locus YJR066W, strain TOR1 (second series), hits give low values",0.823
same,normalized growth,"S. cerevisiae deletion strains, locus YJR066W, strain TOR1, hits give low values",0.589
same,normalized growth,"S. cerevisiae deletion strains, locus YKL048C, strain ELM1, hits give low values",0.983
same,normalized growth,"S. cerevisiae deletion strains, locus YKL067W, strain YNK1, hits give low values",0.902
same,normalized growth,"S. cerevisiae deletion strains, locus YKL101W, strain HSL1, hits give low values",0.962
same,normalized growth,"S. cerevisiae deletion strains, locus YKL193C, strain SDS22, hits give low values",0.987
same,normalized growth,"S. cerevisiae deletion strains, locus YKL203C, strain TOR2, hits give low values",0.936
same,normalized growth,"S. cerevisiae deletion strains, locus YLR113W, strain HOG1, hits give low values",0.663 (active)
same,normalized growth,"S. cerevisiae deletion strains, locus YLR133W, strain CKI1, hits give low values",0.888
same,normalized growth,"S. cerevisiae deletion strains, locus YLR403W, strain SFP1, hits give low values",0.851
same,normalized growth,"S. cerevisiae deletion strains, locus YML070W, strain DAK1, hits give low values",0.704
same,normalized growth,"S. cerevisiae deletion strains, locus YMR001C, strain CDC5, hits give low values",0.993
same,normalized growth,"S. cerevisiae deletion strains, locus YMR205C, strain PFK2 (second series), hits give low values",0.965
same,normalized growth,"S. cerevisiae deletion strains, locus YMR277W, strain FCP1, hits give low values",0.989
same,normalized growth,"S. cerevisiae deletion strains, locus YNL006W, strain LST8, hits give low values",0.999
same,normalized growth,"S. cerevisiae deletion strains, locus YNL020C, strain ARK1, hits give low values",0.892
same,normalized growth,"S. cerevisiae deletion strains, locus YNL161W, strain CBK1, hits give low values",0.994
same,normalized growth,"S. cerevisiae deletion strains, locus YNL183C, strain NPR1, hits give low values",0.855
same,normalized growth,"S. cerevisiae deletion strains, locus YNL207W, strain RIO2, hits give low values",0.989
same,normalized growth,"S. cerevisiae deletion strains, locus YNL222W, strain SSU72, hits give low values",0.993
same,normalized growth,"S. cerevisiae deletion strains, locus YNL307C, strain MCK1 (second series), hits give low values",0.97
same,normalized growth,"S. cerevisiae deletion strains, locus YOL078W, strain AVO1, hits give low values",0.987
same,normalized growth,"S. cerevisiae deletion strains, locus YOL136C, strain PFK27, hits give low values",0.6 (active)
same,normalized growth,"S. cerevisiae deletion strains, locus YOR061W, strain CKA2, hits give low values",0.915
same,normalized growth,"S. cerevisiae deletion strains, locus YOR119C, strain RIO1, hits give low values",1.01
same,normalized growth,"S. cerevisiae deletion strains, locus YOR231W, strain MKK1, hits give low values",0.682
same,normalized growth,"S. cerevisiae deletion strains, locus YOR329C, strain SCD5, hits give low values",0.991
same,normalized growth,"S. cerevisiae deletion strains, locus YPL031C, strain PHO85, hits give low values",0.804
same,normalized growth,"S. cerevisiae deletion strains, locus YPL153C, strain RAD53, hits give low values",0.692
same,normalized growth,"S. cerevisiae deletion strains, locus YPL204W, strain HRR25, hits give low values",0.646 (active)
same,normalized growth,"S. cerevisiae deletion strains, locus YPL209C, strain IPL1, hits give low values",0.993
same,normalized growth,"S. cerevisiae deletion strains, locus YPL256C, strain CLN2, hits give low values",0.326 (active)
same,normalized growth,"S. cerevisiae deletion strains, locus YPR025C, strain CCL1, hits give low values",0.991
same,normalized growth,"S. cerevisiae deletion strains, locus YPR106W, strain ISR1, hits give low values",0.995
same,normalized growth,"S. cerevisiae deletion strains, locus YPR111W, strain DBF20, hits give low values",0.99
same,normalized growth,"S. cerevisiae deletion strains, strain NNK1, hits give low values",0.996
same,normalized growth,"S. cerevisiae deletion strains, strain TSCII, hits give low values",0.994
CC(C)(C)c1ccc(-c2cc(N)c(C(N)=O)s2)cc1,normalized growth,"S. cerevisiae deletion strains, locus YAL013W, strain DEP1, hits give low values",0.978
same,normalized growth,"S. cerevisiae deletion strains, locus YBR229C, strain ROT2, hits give low values",0.997
same,normalized growth,"S. cerevisiae deletion strains, locus YCL061C, strain MRC1, hits give low values",1.01
same,normalized growth,[1],1.01
same,normalized growth,"S. cerevisiae deletion strains, locus YDR150W, strain NUM1, hits give low values",0.974
same,normalized growth,"S. cerevisiae deletion strains, locus YEL061C, strain CIN8, hits give low values",0.967
same,normalized growth,"S. cerevisiae deletion strains, locus YGR078C, strain PAC10, hits give low values",1.01
same,normalized growth,[2],0.761
same,normalized growth,"S. cerevisiae deletion strains, locus YHR087W, strain rtc3, hits give low values",1.02
same,normalized growth,"S. cerevisiae deletion strains, locus YJR043C, strain POL32, hits give low values",0.979
same,normalized growth,"S. cerevisiae deletion strains, locus YJR075W, strain HOC1, hits give low values",1
same,normalized growth,"S. cerevisiae deletion strains, locus YKL190W, strain CNB1, hits give low values",1
same,normalized growth,"S. cerevisiae deletion strains, locus YLR039C, strain RIC1, hits give low values",0.93
same,normalized growth,"S. cerevisiae deletion strains, locus YLR058C, strain SHM2 (second series), hits give low values",1.01
same,normalized growth,"S. cerevisiae deletion strains, locus YLR085C, strain ARP6, hits give low values",0.987
same,normalized growth,"S. cerevisiae deletion strains, locus YLR262C, strain YPT6, hits give low values",0.827
same,normalized growth,"S. cerevisiae deletion strains, locus YML094W, strain GIM5, hits give low values",1.01
same,normalized growth,"S. cerevisiae deletion strains, locus YMR219W, strain ESC1, hits give low values",0.996
same,normalized growth,"S. cerevisiae deletion strains, locus YMR263W, strain SAP30, hits give low values",0.967
same,normalized growth,"S. cerevisiae deletion strains, locus YMR307W, strain GAS1, hits give low values",0.881
same,normalized growth,"S. cerevisiae deletion strains, locus YNL153C, strain GIM3, hits give low values",1
same,normalized growth,"S. cerevisiae deletion strains, locus YNL298W, strain CLA4 (second series), hits give low values",0.966
same,normalized growth,"S. cerevisiae deletion strains, locus YNL322C, strain KRE1, hits give low values",0.985
same,normalized growth,"S. cerevisiae deletion strains, locus YNR030W, strain Alg12, hits give low values",0.942
same,normalized growth,"S. cerevisiae deletion strains, locus YOL006C, strain TOP1, hits give low values",0.946
same,normalized growth,"S. cerevisiae deletion strains, locus YPL055C, strain LGE1, hits give low values",0.916
same,normalized growth,"S. cerevisiae deletion strains, locus YPL241C, strain CIN2, hits give low values",0.983
same,normalized growth,"S. cerevisiae deletion strains, locus YPR135W, strain CTF4, hits give low values",0.783
same,normalized growth,"S. cerevisiae strains, strain wild type, hits give low values",0.989
